From PubChem BioAssay (Tox21)
Records with an inconclusive call do not appear. Active and inactive are the calls of the source. Unless noted, calls follow the shape of the dose curve; as a rule, active = well fitted curve in the direction sought with a large enough effect in the repeat runs; inconclusive = weak or mixed curves; inactive = no such curve, though single readings can be large; an effect the other way counts as inactive or inconclusive.

Legend:
[1] = qHTS assay to identify aromatase inhibitors - cell viability counter screen (AID 743084);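 also: cells stimulated with testosterone during compound exposure; nearly all actives have a fitted effect of over 55% in size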; also: potency is read from the fitted curve at half-maximal effect
[2] = molecular target: Aryl hydrocarbon receptor (Homo sapiens) (UniProt P35869); test: qHTS assay to identify small molecule that activate the aryl hydrocarbon receptor (AhR) signaling pathway (AID 743085); also: nearly all actives have a fitted effect of over 15% in size; also: potency is read from the fitted curve at half-maximal effect;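 as to activation: HG2L7.5c1 human HepG2 liver cells with stably integrated DRE-driven firefly reporter; series mostly up to about 70 µM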
Outline: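 Cell line HG2L7.5c1 (human hepatoma, 20× DRE-luc). Plated, 5 h 37C, compound/DMSO added, 24 h 37C. CellTiter-Fluor 30 min 37C → fluorescence; then ONE-Glo 30 min RT → luminescence.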

[3] = molecular target: Peroxisome proliferator-activated receptor gamma (Homo sapiens) (UniProt P37231); test: qHTS assay to identify small molecule agonists of the peroxisome proliferator-activated receptor gamma (PPARg) signaling pathway (AID 743094; active = well fitted activation curve with a large enough effect in the signal ratio in the repeat runs, not every such curve was filed as active; the % refers to the signal ratio)
Outline: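 Beta-lactamase FRET fluorescence was the read-out after a 1 h room-temperature substrate step, following 17 h compound treatment at 37C of HEK293H cells expressing a UAS-driven bla reporter responsive to PPARg.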

[4] = qHTS assay to identify small molecule antagonists of the peroxisome proliferator-activated receptor gamma (PPARg) signaling pathway - cell viability counter screen (AID 743194); settings: Potency: co-treated with 50 nM rosiglitazone; also: nearly all actives have a fitted effect of over 55% in size
Outline: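 Viability was measured as CellTiter-Glo luminescence in GeneBLAzer PPARg UAS-bla HEK293H cells. These cells had been exposed 17 h at 37 C to compounds together with rosiglitazone at 50 nM final, with the beta-lactamase readout taken in the same wells.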

[5] = qHTS assay for small molecule agonists of the antioxidant response element (ARE) signaling pathway - cell viability counter screen (AID 743203; calls by dose curve; also: nearly all actives have a fitted effect of over 55% in size)
Outline: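 HepG2 cells carrying ARE-driven beta-lactamase; 2,000 cells/well; 5 hrs plating; compound pinned from DMSO; 16 hrs 37C/5% CO2; CellTiter-Glo added; 30 min RT; luminescence.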

[6] = qHTS assay for small molecule activators of the heat shock response signaling pathway - cell viability counter screen (AID 743209); also: nearly all actives have a fitted effect of over 50% in size
Outline: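 Luminescence from CellTiter-Glo, added after the beta-lactamase FRET read, gave the viability signal. Cells were HSE-bla HeLa treated with DMSO-dissolved compounds for 5 h at 37 C following overnight plating.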

[7] = qHTS assay for small molecule activators of the heat shock response signaling pathway (AID 743210; active = well fitted activation curve with a large enough effect in the signal ratio in the repeat runs, with a control signal flat, not every such curve was filed as active; the % refers to the signal ratio; also: potency is read from the fitted curve at half-maximal effect;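 as to activation: HeLa cells with beta-lactamase reporter driven by heat shock elements; series mostly up to about 63 µM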)
Outline: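 HeLa HSE-bla cells, overnight plating; cpd in DMSO 5 h, 37 C; LiveBLAzer B/G FRET substrate 2.5 h RT; fluorescence intensity read.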

[8] = molecular target: Peroxisome proliferator-activated receptor delta (Homo sapiens) (UniProt Q03181); test: qHTS assay to identify small molecule agonists of the peroxisome proliferator-activated receptor delta (PPARd) signaling pathway (AID 743212; calls by dose curve)
Outline: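 HEK293H PPARd-bla cells; 5 h preincubation 37 C/5% CO2; compound (DMSO) 37 C; LiveBLAzer B/G FRET substrate 2 h RT; fluorescence intensity.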

[9] = qHTS assay to identify small molecule antagonists of the peroxisome proliferator-activated receptor delta (PPARd) signaling pathway - cell viability counter screen (AID 743213); also: nearly all actives have a fitted effect of over 50% in size
Outline: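 Viability counter-screen, qHTS format: PPARd-bla HEK293H, L165041 300 nM final, 17 h compound exposure at 37 C, CellTiter-Glo luminescence after 30 min RT.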

[10] = molecular target: Peroxisome proliferator-activated receptor delta (Homo sapiens) (UniProt Q03181); test: qHTS assay to identify small molecule antagonists of the peroxisome proliferator-activated receptor delta (PPARd) signaling pathway (AID 743215; active = well fitted inhibition curve with a large enough effect in the signal ratio in the repeat runs, not every such curve was filed as active; the % refers to the signal ratio;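 also: cells stimulated with agonist L165041 at 300 nM final during compound exposure; series mostly up to about 62 µM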)
Outline: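 Read-out is beta-lactamase FRET fluorescence, measured 2 h after substrate addition at room temperature. Beforehand, UAS-bla HEK293H cells carrying the PPARd reporter were exposed to compounds with L165041 at 300 nM final for 17 h at 37 C.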

[11] = qHTS assay to identify small molecule antagonists of the farnesoid-X-receptor (FXR) signaling pathway - cell viability counter screen (AID 743221; active = well fitted cell-killing curve with a large enough effect in the repeat runs, not every such curve was filed as active; also: nearly all actives have a fitted effect of over 50% in size)
Outline: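 Luminescence from CellTiter-Glo measures cytotoxicity in GeneBLAzer FXR-UAS-bla HEK 293T cells. Cells were exposed to compounds with 50 uM chenodeoxycholic acid (final) for 16 h at 37 C, in wells also used for the reporter readout.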

[12] = molecular target: Vitamin D3 receptor (Homo sapiens) (UniProt P11473); test: qHTS assay to identify small molecule agonists of the vitamin D receptor (VDR) signaling pathway (AID 743222; calls by dose curve)
Outline: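 VDR-bla cells, 2,000/well; 4 h preincubation 37C; cpd (DMSO) 16 h; LiveBLAzer B/G substrate 2 h RT; fluorescence intensity read.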

[13] = molecular target: Vitamin D3 receptor (Homo sapiens) (UniProt P11473); test: qHTS assay to identify small molecule antagonists of the vitamin D receptor (VDR) signaling pathway (AID 743223; active = well fitted inhibition curve with a large enough effect in the signal ratio in the repeat runs, not every such curve was filed as active; the % refers to the signal ratio)
Outline: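 Antagonist mode uses 1alpha,25-dihydroxyvitamin D3 at 3 nM final as stimulus. VDR-bla cells receive compounds in DMSO, incubate 16 h at 37C, then a beta-lactamase FRET substrate for 2 h at room temperature before fluorescence measurement.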

[14] = qHTS assay to identify small molecule that activate the aryl hydrocarbon receptor (AhR) signaling pathway - cell viability counter screen (AID 743086);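 also: HepG2 liver cells carrying the AhR DRE luciferase reporter; series mostly up to about 70 µM; nearly all actives have a fitted effect of over 45% in size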
Outline: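 Cytotoxicity counter screen: CellTiter-Fluor signal (30 min, 37 C) in 4000 HepG2 cells/well carrying the DRE-luciferase reporter, following 24 h compound exposure at 37 C.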

[15] = molecular target: Peroxisome proliferator-activated receptor gamma (Homo sapiens) (UniProt P37231); test: qHTS assay to identify small molecule antagonists of the peroxisome proliferator-activated receptor gamma (PPARg) signaling pathway (AID 743191; calls by dose curve; also: series mostly up to about 63 µM; nearly all actives have a fitted effect of over 30% in size)
Outline: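 Beta-lactamase reporter under UAS control in HEK293H PPARg-bla cells; compound treatment 17 h at 37C. Read-out: fluorescence intensity after 1 h room-temperature incubation with LiveBLAzer B/G FRET substrate.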

[16] = qHTS assay to identify small molecule agonists of the peroxisome proliferator-activated receptor delta (PPARd) signaling pathway - cell viability counter screen (AID 743211); also: nearly all actives have a fitted effect of over 55% in size
Outline: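 HEK293H PPARd-bla, 3000 cells/well; 5 h preincubation 37C/5% CO2; cpd in DMSO, 17 h 37C; B/G FRET substrate 2 h RT; CellTiter-Glo 30 min RT, luminescence.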

[17] = qHTS assay to identify small molecule agonists of the farnesoid-X-receptor (FXR) signaling pathway - cell viability counter screen (AID 743218); also: nearly all actives have a fitted effect of over 45% in size
Outline: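 HEK 293T FXR-bla cells; 5 h pre-incubation, 16 h compound exposure at 37 C; LiveBLAzer substrate 2 h RT, then CellTiter-Glo 30 min RT, luminescence.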

[18] = molecular target: Bile acid receptor (Homo sapiens) (UniProt Q96RI1); test: qHTS assay to identify small molecule antagonists of the farnesoid-X-receptor (FXR) signaling pathway (AID 743217; active = well fitted inhibition curve with a large enough effect in the signal ratio in the repeat runs, not every such curve was filed as active; the % refers to the signal ratio)
Outline: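 HEK 293T FXR-UAS-bla, 5000 cells/well; compound + CDCA 50 uM final; 16 h, 37 °C; B/G FRET substrate 2 h RT; fluorescence.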

[19] = molecular target: Bile acid receptor (Homo sapiens) (UniProt Q96RI1); test: qHTS assay to identify small molecule agonists of the farnesoid-X-receptor (FXR) signaling pathway (AID 743220; active = well fitted activation curve with a large enough effect in the signal ratio in the repeat runs, not every such curve was filed as active; the % refers to the signal ratio)
Outline: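 Beta-lactamase reporter under UAS control in GeneBLAzer FXR HEK 293T cells (5000/well) measured with LiveBLAzer FRET substrate after 2 h at room temperature. Compound exposure lasted 16 h at 37C.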

[20] = qHTS assay for small molecule agonists of the antioxidant response element (ARE) signaling pathway (AID 743202; active = well fitted activation curve with a large enough effect in the signal ratio in the repeat runs, not every such curve was filed as active; the % refers to the signal ratio)
Outline: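 Quantitative high-throughput format in HepG2 cells bearing an integrated ARE-beta-lactamase reporter. Compound exposure lasted 16 h at 37 C, and fluorescence was read 2 h after adding LiveBLAzer B/G substrate at room temperature.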

Measured: Potency

Chain of Aryl hydrocarbon receptor (Homo sapiens) (P35869 whole entry, looked up): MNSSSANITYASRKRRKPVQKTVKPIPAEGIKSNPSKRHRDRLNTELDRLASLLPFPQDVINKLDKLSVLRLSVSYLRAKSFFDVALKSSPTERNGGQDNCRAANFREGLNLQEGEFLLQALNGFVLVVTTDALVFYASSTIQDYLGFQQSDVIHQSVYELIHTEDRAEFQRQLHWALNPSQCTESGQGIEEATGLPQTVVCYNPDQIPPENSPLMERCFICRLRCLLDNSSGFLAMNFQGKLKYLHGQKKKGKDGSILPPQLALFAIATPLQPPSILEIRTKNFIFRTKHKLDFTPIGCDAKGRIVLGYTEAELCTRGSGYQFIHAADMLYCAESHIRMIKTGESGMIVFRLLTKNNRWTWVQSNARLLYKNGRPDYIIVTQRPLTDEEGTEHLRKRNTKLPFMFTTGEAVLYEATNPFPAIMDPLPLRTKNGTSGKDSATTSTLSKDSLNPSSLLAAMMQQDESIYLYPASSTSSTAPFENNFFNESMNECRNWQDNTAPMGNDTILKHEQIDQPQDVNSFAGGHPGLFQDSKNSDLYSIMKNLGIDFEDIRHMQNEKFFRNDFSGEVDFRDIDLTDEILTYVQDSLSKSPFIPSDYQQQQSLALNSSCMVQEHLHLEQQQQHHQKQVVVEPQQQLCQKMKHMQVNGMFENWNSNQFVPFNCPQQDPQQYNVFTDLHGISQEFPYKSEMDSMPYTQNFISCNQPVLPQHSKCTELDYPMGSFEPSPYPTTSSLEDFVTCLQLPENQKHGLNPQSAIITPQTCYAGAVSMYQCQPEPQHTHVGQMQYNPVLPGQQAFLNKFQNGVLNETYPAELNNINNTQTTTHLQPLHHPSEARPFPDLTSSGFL
Chain of Peroxisome proliferator-activated receptor delta (Homo sapiens) (Q03181 whole entry, looked up): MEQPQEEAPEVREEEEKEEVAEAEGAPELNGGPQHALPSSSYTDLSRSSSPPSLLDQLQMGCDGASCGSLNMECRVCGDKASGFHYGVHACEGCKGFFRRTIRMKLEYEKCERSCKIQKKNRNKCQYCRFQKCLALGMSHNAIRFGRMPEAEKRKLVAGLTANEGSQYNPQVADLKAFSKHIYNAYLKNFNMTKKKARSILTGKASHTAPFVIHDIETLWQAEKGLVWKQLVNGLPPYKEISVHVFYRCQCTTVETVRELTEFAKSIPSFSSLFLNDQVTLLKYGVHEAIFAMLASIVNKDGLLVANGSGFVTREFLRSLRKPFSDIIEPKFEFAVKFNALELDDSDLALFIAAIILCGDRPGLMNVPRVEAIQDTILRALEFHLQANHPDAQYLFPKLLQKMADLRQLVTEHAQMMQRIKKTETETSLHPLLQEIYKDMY
Chain of Vitamin D3 receptor (Homo sapiens) (P11473 whole entry, looked up): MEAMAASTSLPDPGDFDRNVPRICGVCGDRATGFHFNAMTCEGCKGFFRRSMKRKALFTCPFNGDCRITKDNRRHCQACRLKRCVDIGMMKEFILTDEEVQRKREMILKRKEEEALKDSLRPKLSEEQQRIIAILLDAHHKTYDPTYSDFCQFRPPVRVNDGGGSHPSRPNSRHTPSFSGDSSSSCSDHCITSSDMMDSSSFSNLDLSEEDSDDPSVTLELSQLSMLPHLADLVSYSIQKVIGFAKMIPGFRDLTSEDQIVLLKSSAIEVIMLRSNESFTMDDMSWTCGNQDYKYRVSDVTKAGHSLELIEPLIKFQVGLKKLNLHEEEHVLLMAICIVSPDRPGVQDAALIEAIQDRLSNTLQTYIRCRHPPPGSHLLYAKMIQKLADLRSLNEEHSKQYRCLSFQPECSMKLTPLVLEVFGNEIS
Chain of Peroxisome proliferator-activated receptor gamma (Homo sapiens) (P37231 whole entry, looked up): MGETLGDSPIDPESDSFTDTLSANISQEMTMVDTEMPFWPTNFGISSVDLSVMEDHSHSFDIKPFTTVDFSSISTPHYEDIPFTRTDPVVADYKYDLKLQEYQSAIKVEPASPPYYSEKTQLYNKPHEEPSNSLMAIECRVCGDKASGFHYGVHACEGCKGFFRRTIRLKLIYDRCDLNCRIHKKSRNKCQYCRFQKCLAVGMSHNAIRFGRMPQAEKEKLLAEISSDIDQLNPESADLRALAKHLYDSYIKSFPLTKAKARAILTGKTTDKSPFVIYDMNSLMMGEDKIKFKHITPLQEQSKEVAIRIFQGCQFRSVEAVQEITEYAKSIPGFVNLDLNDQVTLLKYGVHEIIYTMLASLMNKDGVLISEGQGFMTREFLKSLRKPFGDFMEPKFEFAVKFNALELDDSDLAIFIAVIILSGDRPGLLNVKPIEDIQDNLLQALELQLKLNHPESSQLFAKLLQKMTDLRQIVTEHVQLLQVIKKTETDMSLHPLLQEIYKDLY
Chain of Bile acid receptor (Homo sapiens) (Q96RI1 whole entry, looked up): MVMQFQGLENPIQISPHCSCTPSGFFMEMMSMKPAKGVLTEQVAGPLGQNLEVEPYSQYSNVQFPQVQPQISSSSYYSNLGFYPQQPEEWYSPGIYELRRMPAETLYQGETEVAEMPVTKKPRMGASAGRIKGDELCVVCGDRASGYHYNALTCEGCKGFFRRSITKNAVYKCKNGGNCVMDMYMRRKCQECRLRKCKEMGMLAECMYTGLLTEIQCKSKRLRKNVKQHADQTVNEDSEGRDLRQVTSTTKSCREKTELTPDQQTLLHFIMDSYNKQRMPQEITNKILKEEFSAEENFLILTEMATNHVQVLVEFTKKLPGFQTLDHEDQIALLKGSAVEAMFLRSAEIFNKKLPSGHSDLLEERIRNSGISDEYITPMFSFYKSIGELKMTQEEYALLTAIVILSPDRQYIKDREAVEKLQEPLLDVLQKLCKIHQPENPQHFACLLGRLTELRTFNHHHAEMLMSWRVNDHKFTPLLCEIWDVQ

CCCCCCC(=O)CCCCCC/C=C/C[C@@H](O)[C@H](O)[C@@](N)(CO)C(=O)O
not listed: [14] | [15] | [16] | [17] | [18] | [19] | [20]
inactive: all other assays above

CC(C)c1ccc(O)cc1
not listed: [2] | [10] | [12] | [18] | [19] | [20]
inactive: all other assays above

O=C(O)c1c(Cl)ccc2cc(Cl)cnc12
not listed: [12] | [14] | [15] | [20]
inactive: all other assays above

Cn1c(N)nc2c3cccnc3ccc21
active: [1] 29.1 µM | [2] 4.61 µM
not listed: [13] | [14] | [15]
inactive: all other assays above

O=C(CCl)NCO
not listed: [13] | [14] | [15] | [18] | [19] | [20]
inactive: all other assays above

CC(O)CCl (stereo not drawn)
not listed: [13] | [14] | [16] | [17] | [20]
inactive: all other assays above

CNC(=O)Oc1cc(C)c(N(C)C)c(C)c1
not listed: [2] | [7] | [12] | [13] | [19]
inactive: all other assays above

CCCOc1nn(C(=O)NS(=O)(=O)c2ccccc2C(=O)OC)c(=O)n1C
not listed: [2] | [9] | [13] | [17] | [18] | [19]
inactive: all other assays above

COc1ccccc1OC
not listed: [2] | [4] | [13] | [18] | [19]
inactive: all other assays above

C=CC=O
not listed: [9] | [10] | [14] | [15] | [18] | [19] | [20]
inactive: all other assays above

CC[C@@H](CO)NC(=O)[C@@H]1C=C2c3cccc4[nH]cc(c34)C[C@H]2N(C)C1
inactive: [1] | [2] | [4] | [20] | [5] | [6] | [8] | [9] | [10] | [17] | [11]

CNC(=O)O/N=C(/CSC)C(C)(C)C
not listed: [2] | [8] | [9] | [10] | [12] | [18] | [19]
inactive: all other assays above

C/C=C/CC#N
not listed: [9] | [10] | [12] | [13] | [14] | [15] | [18]
inactive: all other assays above

N#CC(Br)(Br)C(N)=O
inactive: [1] | [2] | [4] | [5] | [6] | [7] | [9] | [11]

O=C(Cl)C(Cl)Cl
not listed: [12] | [14] | [15] | [18] | [19]
inactive: all other assays above

NC1(c2ccccc2)CCCCC1
not listed: [3] | [12] | [13] | [14] | [18]
inactive: all other assays above

O=C/C=C/c1ccco1
not listed: [3] | [12] | [13] | [14] | [15] | [16] | [18] | [19]
inactive: all other assays above

C[C@H]1CCCC(=O)CCC/C=C/c2cc(O)cc(O)c2C(=O)O1
inactive: [2] | [3] | [15] | [5] | [16] | [8] | [11]
active: [1] 18.6 µM | [7] 12.7 µM

CC(C)(C)NC[C@H](O)c1ccc(O)cc1Cl
not listed: [2] | [9] | [12] | [16]
inactive: all other assays above
